These results are taken from PubChem BioAssay.

Experiment [1] concerns Aerobactin synthetase IucA (Klebsiella pneumoniae). The experiment in a line: IucA aerobactin synthetase inhibitors, biochemical, Tocris library, absorbance (AID 1345561; call rule not given here;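 also: 100% = enzyme without compound and 0% = no enzyme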). Particulars: purified IucA enzyme assay, absorbance (OD) read-out; stronger effect = lower value;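 tested at 8 µM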.
Experiment [2] can be described thus: sensitizers of A549 cells to miR-34 induction, primary screen, imaging, A549 dox-inducible miR-34, nuclei and caspase counts (AID 1347080). The note with it: A549 miR-34 inducible, Hoechst nuclei count, 48 h.
Experiment [3] is described as follows: viability rescue of complex I mutant cybrids, primary screen, cell-based, galactose medium, ATP luminescence (AID 1645843;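 active = z-score of at least 1.8 in each of two replicates, scored against plate mean and spread of sample wells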;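 also: positive z means more ATP and so rescue of galactose-driven cybrid death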). The note with it: complex I mutant cybrid cells, 72 h, stronger effect = higher value.
[4] abbreviates: stronger effect = lower value, cell number ratio, induced over uninduced.
[5] abbreviates: measured here: relative caspase fold change +Dox/-Dox.
The mark [6] stands for this setting: measured here: total cells with miR-34 induction, stronger effect = lower value.
[7] abbreviates: measured here: total cells without miR-34 induction.

Values joined by “and” are separate entries in the source; they are usually repeats but may differ in a detail not shown here. Identical values can stand only once. Active and inactive are the calls of the source.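 The calls were made as follows, unless noted: active = compounds whose cell count with miR-34 switched on is under 0.7 times the count with it off; inactive = the rest.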

As a reminder, the remaining activity is the signal under treatment as a percentage of the control signal.

For the molecule `CCCCn1c(=O)c2[nH]c(C34CC5CC(CC3C5)C4)nc2n(CCCO)c1=O`, the remaining activity in experiment [1] is 106% (inactive). Moreover, the fold change in experiment [2] (setting [4]) is 1.02 (inactive); in experiment [2] (setting [5]), 1.81. Besides, the cell count was found to be 5180 in experiment [2] (setting [6]) and 5060 in experiment [2] (setting [7]). Also, the z-score in experiment [3] was 0.41 (inactive).
Consider `CN(CC[C@@H](Oc1ccc(-c2ccccc2)cc1)c1ccc(F)cc1)CC(=O)O`, for which, in experiment [1], the remaining activity was 116% (inactive). The fold change in experiment [2] (setting [4]) was 0.898 (inactive); in experiment [2] (setting [5]), 1.24. For the same molecule, the cell count in experiment [2] (setting [6]) stood at 7970; in experiment [2] (setting [7]), 8870. Besides, in experiment [3], the z-score was 0.455 (inactive).
Regarding `N[C@@H](C(=O)O)c1ccc(C(=O)O)c(C(=O)O)c1`, in experiment [1], the remaining activity is 95.5% (inactive). Further, the fold change in experiment [2] (setting [4]) is 0.914 (inactive); in experiment [2] (setting [5]), 0.832. Besides, the cell count in experiment [2] (setting [6]) amounted to 8600; in experiment [2] (setting [7]) it was 9410. The z-score in experiment [3] was 0.05 (inactive).
Regarding `CC1c2ccccc2CN1CC1=NCCN1` (centres undefined), the remaining activity in experiment [1] was 111% (inactive). Also, the fold change is 0.985 (inactive) in experiment [2] (setting [4]) and 0.732 in experiment [2] (setting [5]). Besides, the cell count in experiment [2] (setting [6]) was found to be 8400; in experiment [2] (setting [7]), 8530. The z-score in experiment [3] is -0.515 (inactive).
`CN1CCN(CCc2ccc(Cl)c(Cl)c2)CC1`: the remaining activity in experiment [1] is 124% (inactive). The values for the fold change in experiment [2] (setting [4]) and in experiment [2] (setting [5]) were 1.04 (inactive) and 1.01, respectively. In addition, the cell count in experiment [2] (setting [6]) stood at 7800; in experiment [2] (setting [7]), 7520. For the same molecule, the z-score in experiment [3] was -0.73 (inactive).
Consider `CCOC(=O)C1CSC(Cc2ccc(OCc3ccc([N+](=O)[O-])cc3)cc2)N1` (centres undefined), for which the remaining activity in experiment [1] was 95.4% (inactive). For the same molecule, the fold change in experiment [2] (setting [4]) is 0.923 (inactive); in experiment [2] (setting [5]), 1.54. The cell count worked out at 8250 in experiment [2] (setting [6]) and 8940 in experiment [2] (setting [7]). Also, in experiment [3], the z-score is -0.58 (inactive).
On to `CCCCc1nc2ccn(CC(=O)N(C)C)c(=O)c2n1Cc1ccc(-c2ccccc2-c2nn[nH]n2)cc1`, for which the remaining activity in experiment [1] was 111% (inactive). For the same molecule, the fold change in experiment [2] (setting [4]) is 1.01 (inactive); in experiment [2] (setting [5]), 0.927. Besides, the cell count in experiment [2] (setting [6]) is 8240; in experiment [2] (setting [7]) it was 8192. In experiment [3], the z-score is -0.18 (inactive).
On to `COc1ccc2cccc(N3CCN(CCNC(=O)c4ccc(F)cc4)CC3)c2c1`, for which the remaining activity in experiment [1] was 104% (inactive). Moreover, the fold change in experiment [2] (setting [4]) was 0.924 (inactive); in experiment [2] (setting [5]) it was 0.854. The cell count in experiment [2] (setting [6]) was 7720; in experiment [2] (setting [7]), 8360. In experiment [3], the z-score is -0.77 (inactive).
On to `Nc1nnc(Sc2ncc([N+](=O)[O-])s2)s1`, for which, in experiment [1], the remaining activity is 119% (inactive). Moreover, the fold change in experiment [2] (setting [4]) was 0.911 (inactive); in experiment [2] (setting [5]), 4.18. In addition, the cell count was 3000 in experiment [2] (setting [6]) and 3290 in experiment [2] (setting [7]). The z-score in experiment [3] is -1.04 (inactive).
Consider `CC(C)N1Cc2cc(S(C)(=O)=O)ccc2N(CCN2CC=C(c3c[nH]c4cc(F)ccc34)CC2)S1(=O)=O`, for which, in experiment [1], the remaining activity was 110% (inactive). For the same molecule, the fold change in experiment [2] (setting [4]) was 0.929 (inactive); in experiment [2] (setting [5]), 1.15. The cell count was 6990 in experiment [2] (setting [6]) and 7530 in experiment [2] (setting [7]). Moreover, the z-score in experiment [3] is 0.12 (inactive).
For the molecule `C[C@@]1(O)[C@H](O)[C@@H](CO)O[C@H]1n1cnc2c(NC3CCCC3)nc(Cl)nc21`, in experiment [1], the remaining activity is 118% (inactive). In addition, the fold change in experiment [2] (setting [4]) was 1.01 (inactive); in experiment [2] (setting [5]), 1.12. Also, the figures for the cell count in experiment [2] (setting [6]) and in experiment [2] (setting [7]) were 7690 and 7600, respectively. Further, the z-score in experiment [3] is 0.755 (inactive).
For `Cc1ccccc1N=Nc1ccc(NC(=O)c2ccnn2C)c(C)c1`, the remaining activity in experiment [1] was 109% (inactive). Moreover, the fold change in experiment [2] (setting [4]) was 0.919 (inactive); in experiment [2] (setting [5]) it was 0.67. Moreover, the cell count in experiment [2] (setting [6]) is 5460; in experiment [2] (setting [7]), 5950. Besides, in experiment [3], the z-score is -0.675 (inactive).
In the case of `c1ccc(CN2CCC3(CCc4ccccc43)CC2)cc1`, the remaining activity in experiment [1] is 97.3% (inactive). Further, the results for the fold change in experiment [2] (setting [4]) and in experiment [2] (setting [5]) were 0.952 (inactive) and 0.584, respectively. The cell count in experiment [2] (setting [6]) came to 8830; in experiment [2] (setting [7]), 9280. Moreover, the z-score in experiment [3] is 0.76 (inactive).
In the case of `COc1cc(N)c(Cl)cc1C(=O)CCC1CCN(CCNS(C)(=O)=O)CC1`, the remaining activity in experiment [1] was 97.5% (inactive). Further, the fold change in experiment [2] (setting [4]) was 0.928 (inactive); in experiment [2] (setting [5]), 0.69. Also, the figures for the cell count in experiment [2] (setting [6]) and in experiment [2] (setting [7]) were 9240 and 9960, respectively. Further, the z-score in experiment [3] was 1.25 (inactive).
Turning to `COc1cc([C@@H]2c3cc4c(cc3C(OC3OC5COC(C)OC5C(O)C3O)C3COC(=O)[C@@H]32)OCO4)cc(OC)c1O` (some centres undefined), in experiment [1], the remaining activity is 116% (inactive). Besides, the values for the fold change in experiment [2] (setting [4]) and in experiment [2] (setting [5]) were 1.07 (inactive) and 0.575, respectively. For the same molecule, the cell count in experiment [2] (setting [6]) was 4900; in experiment [2] (setting [7]), 4590. Also, the z-score in experiment [3] was -0.765 (inactive).
As to `O=C(Nc1c(-c2cccs2)nc2ccccn12)c1ccc(Cl)cc1`, in experiment [1], the remaining activity is 108% (inactive). The fold change is 0.889 (inactive) in experiment [2] (setting [4]) and 0.893 in experiment [2] (setting [5]). The cell count was found to be 8490 in experiment [2] (setting [6]) and 9560 in experiment [2] (setting [7]). The z-score in experiment [3] is 1.35 (inactive).
As to `Cn1cnnc1Sc1c([N+](=O)[O-])ncn1C`, the remaining activity in experiment [1] was 103% (inactive). Further, the fold change in experiment [2] (setting [4]) was 0.949 (inactive); in experiment [2] (setting [5]), 1.89. Further, the cell count in experiment [2] (setting [6]) came out at 8370; in experiment [2] (setting [7]) it was 8820. For the same molecule, the z-score in experiment [3] is -0.12 (inactive).
Consider `NC(=NC1C2CC3CC(C2)CC1C3)Nc1ccc(I)cc1` (centres undefined), for which the remaining activity in experiment [1] was 126% (inactive). Besides, the figures for the fold change in experiment [2] (setting [4]) and in experiment [2] (setting [5]) were 1.12 (inactive) and 0.649, respectively. The figures for the cell count in experiment [2] (setting [6]) and in experiment [2] (setting [7]) were 2830 and 2540, respectively. In experiment [3], the z-score was -0.39 (inactive).
For the molecule `O=C(NCCN1CCCCC1)c1ccc(I)cc1`, the remaining activity in experiment [1] is 103% (inactive). The fold change is 0.954 (inactive) in experiment [2] (setting [4]) and 0.747 in experiment [2] (setting [5]). Also, the values for the cell count in experiment [2] (setting [6]) and in experiment [2] (setting [7]) were 9320 and 9760, respectively. Also, the z-score in experiment [3] was 0.155 (inactive).
On to `Brc1cc2c(cc1[C@H]1Nc3ccccc3[C@H]3C=CC[C@H]31)OCO2` (racemic), for which, in experiment [1], the remaining activity is 123% (inactive). For the same molecule, the fold change in experiment [2] (setting [4]) was 0.953 (inactive); in experiment [2] (setting [5]), 1.69. The cell count was 6570 in experiment [2] (setting [6]) and 6900 in experiment [2] (setting [7]). Moreover, in experiment [3], the z-score is -0.975 (inactive).
With `O=C(Nc1ccc([N+](=O)[O-])cc1O)Nc1ccccc1Br`, the remaining activity in experiment [1] was 105% (inactive). The fold change was 1.13 (inactive) and 1.09 (inactive) in experiment [2] (setting [4]); 1.05 and 1.85 in experiment [2] (setting [5]). Also, the cell count in experiment [2] (setting [6]) was 5450 and 2460; in experiment [2] (setting [7]), 4830 and 2250. The z-score in experiment [3] was -0.58 (inactive).
With `C=CCNC(=O)c1cc([N+](=O)[O-])cc2c(=O)[nH]c(Nc3ccc(Cl)c(Cl)c3)nc12`, the remaining activity in experiment [1] was 116% (inactive). The fold change in experiment [2] (setting [4]) is 0.926 (inactive); in experiment [2] (setting [5]), 0.827. Further, the cell count in experiment [2] (setting [6]) stood at 8840; in experiment [2] (setting [7]) it was 9550. Besides, the z-score in experiment [3] was -0.09 (inactive).
With `BrC1C(Br)C(Br)C(Br)C(Br)C1Br` (centres undefined), the remaining activity in experiment [1] is 107% (inactive). The fold change in experiment [2] (setting [4]) was 1.04 (inactive); in experiment [2] (setting [5]), 1.17. The cell count in experiment [2] (setting [6]) came to 7970; in experiment [2] (setting [7]), 7680. Further, the z-score in experiment [3] was -0.62 (inactive).
`C[N+](C)(C)CCCCCNCC12CC3CC(CC(C3)C1)C2`: the remaining activity in experiment [1] was 117% (inactive). In addition, the figures for the fold change in experiment [2] (setting [4]) and in experiment [2] (setting [5]) were 0.943 (inactive) and 0.772, respectively. The cell count in experiment [2] (setting [6]) was 8560; in experiment [2] (setting [7]) it was 9080. In addition, the z-score in experiment [3] was -0.15 (inactive).
